# Experimental data taken from the supplement of paper PMC9262897, “Low-cost anti-mycobacterial drug discovery using engineered E. coli” (Nature Communications, 2022).
# Counter-ions that a name gives are not always drawn. ± gives the standard deviation of the averaged measurements.
# Assays:
# Assay in all cases: growth (OD600 after 10 h); higher = more growth (less inhibition)
# [1] = system: E. coli TESEC Alr+ wild-type control; conditions: compound 0.1 mM; raw OD600 reference: median of DMSO wells 0.241, cell-free background 0.041
# Procedure: (§1)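 TESEC Mtb Alr E. coli, or the Alr+ wild-type control, in 384-well plates with Prestwick library compounds at 0.1 mM and 1% DMSO, across arabinose induction levels of 1E3 to 1E7 nM. Growth is read as OD600 after 10 h at 37 °C in triplicate biological replicates.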
# [2] = system: E. coli TESEC Mtb Alr; conditions: compound 0.1 mM
# Procedure: as §1
# [3] = system: E. coli TESEC Mtb Asd; conditions: compound 0.1 mM
# Procedure: (§2)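 TESEC E. coli strains in which the native enzyme is deleted and replaced by arabinose-inducible Mtb Asd, DapB, CysH or TrpD, each grown in its selective medium. Strains were screened against the Prestwick library at 0.1 mM and 1% DMSO in 384-well format at low and high arabinose induction. Growth is read as OD600 after 10 h in triplicate.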
# [4] = system: E. coli TESEC Mtb DapB; conditions: compound 0.1 mM
# Procedure: as §2
# [5] = system: E. coli TESEC Mtb Alr; conditions: compound 0.1 mM; remark: listed apart in the source
# Procedure: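 TESEC Mtb Alr E. coli (ΔaraC ΔtolC ΔentC Δalr ΔdadX, arabinose-inducible Mtb Alr) or the Alr+ wild-type control strain, grown in defined M9-fructose medium without D-alanine in 96-well plates with Prestwick library compounds at 0.1 mM and 1% DMSO. Low Alr induction is 0.1 µM arabinose and high induction is 10 mM arabinose.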
# [6] = arabinose 1000 nM, raw OD600 reference: median of DMSO wells 0.294, cell-free background 0.041
# [7] = arabinose 10000 nM, raw OD600 reference: median of DMSO wells 0.264, cell-free background 0.041
# [8] = arabinose 100000 nM, raw OD600 reference: median of DMSO wells 0.201, cell-free background 0.041
# [9] = arabinose 1000000 nM, raw OD600 reference: median of DMSO wells 0.193, cell-free background 0.041
# [10] = arabinose 10000000 nM, raw OD600 reference: median of DMSO wells 0.146, cell-free background 0.041
# [11] = arabinose induction (level): High, raw OD600 reference: median of DMSO wells 0.331, cell-free background 0.041
# [12] = arabinose induction (level): Low, raw OD600 reference: median of DMSO wells 0.417, cell-free background 0.041
# [13] = arabinose induction (level): High, raw OD600 reference: median of DMSO wells […], cell-free background 0.041
# [14] = arabinose induction (level): Low, raw OD600 reference: median of DMSO wells 0.227, cell-free background 0.041
# [15] = arabinose 100 nM, raw OD600 reference: median of DMSO wells 0.413, cell-free background 0.052
# [16] = arabinose 10000000 nM, raw OD600 reference: median of DMSO wells […], cell-free background 0.052
Compound,growth [1],"growth [2, 6]","growth [2, 7]","growth [2, 8]","growth [2, 9]","growth [2, 10]","growth [3, 11]","growth [3, 12]","growth [4, 13]","growth [4, 14]","growth [5, 15]","growth [5, 16]"
OC(c1ccccc1)(c1ccccc1)C1CCNCC1 [Azacyclonol],0.222 ± 0.014,0.294 ± 0.011,0.269 ± 0.0093,0.2264 ± 0.00067,0.166 ± 0.0076,0.136 ± 0.0054,0.296 ± 0.07,0.442 ± 0.019,0.185 ± 0.013,0.213 ± 0.036,0.412 ± 0.011,0.333 ± 0.035
c1ccc2nc(N3CCNCC3)ccc2c1 [Quipazine dimaleate salt],0.232 ± 0.008,0.298 ± 0.016,0.25 ± 0.0049,0.212 ± 0.04,0.177 ± 0.0045,0.148 ± 0.0043,0.223 ± 0.013,0.257 ± 0.015,0.215 ± 0.019,0.216 ± 0.012,0.402 ± 0.0069,0.371 ± 0.02
CN1C[C@H](CNC(=O)OCc2ccccc2)C[C@@H]2c3cccc4c3c(cn4C)C[C@H]21 [Metergoline],0.0409 ± 0.00056,0.0429 ± 0.0039,0.04017 ± 0.00032,0.0428 ± 0.00093,0.0401 ± 0.00017,0.0432 ± 0.0024,0.0522 ± 0.002,0.0487 ± 0.0029,0.048 ± 0.0011,0.0468 ± 0.00083,0.278 ± 0.2,0.05077 ± 0.00012
C[C@@H]1O[C@@H](O[C@@H]2C=C3CC[C@@H]4[C@H](CC[C@]5(C)[C@@H](c6ccc(=O)oc6)CC[C@]45O)[C@@]3(C)CC2)[C@H](O)[C@H](O)[C@H]1O [Proscillaridin A],0.182 ± 0.0085,0.247 ± 0.0077,0.256 ± 0.016,0.13 ± 0.0072,0.108 ± 0.0053,0.134 ± 0.0043,0.117 ± 0.0017,0.234 ± 0.021,0.163 ± 0.004,0.173 ± 0.019,0.405 ± 0.009,0.267 ± 0.0065
NC(=O)C[S+]([O-])C(c1ccccc1)c1ccccc1 (configuration not stated) [Modafinil],0.246 ± 0.0057,0.295 ± 0.0039,0.255 ± 0.015,0.246 ± 0.021,0.192 ± 0.0097,0.148 ± 0.0039,0.348 ± 0.097,0.434 ± 0.039,0.191 ± 0.013,0.199 ± 0.017,0.406 ± 0.0054,0.346 ± 0.021
CN1[C@@H]2C[C@@H](OC(=O)[C@H](CO)c3ccccc3)C[C@H]1[C@@H]1O[C@@H]12 [Scopolamine hydrochloride],0.252 ± 0.0082,0.321 ± 0.023,0.292 ± 0.011,0.207 ± 0.012,0.182 ± 0.0041,0.157 ± 0.0084,0.469 ± 0.011,0.453 ± 0.025,0.201 ± 0.031,0.228 ± 0.03,0.408 ± 0.016,0.36 ± 0.01
CC(C)C[C@H]1C(=O)N2CCC[C@H]2[C@]2(O)O[C@](NC(=O)[C@@H]3C=C4c5cccc6[nH]c(Br)c(c56)C[C@H]4N(C)C3)(C(C)C)C(=O)N12 [Bromocryptine mesylate],0.108 ± 0.0027,0.112 ± 0.058,0.108 ± 0.0015,0.187 ± 0.12,0.0887 ± 0.025,0.191 ± 0.013,0.208 ± 0.056,0.117 ± 0.047,0.236 ± 0.07,0.229 ± 0.018,0.401 ± 0.0088,0.323 ± 0.067
C[C@]12CC[C@H](O)C[C@@H]1CC[C@@H]1[C@@H]2CC[C@]2(C)C(=O)CC[C@@H]12 [Epiandrosterone],0.126 ± 0.0063,0.12 ± 0.0055,0.107 ± 0.0061,0.0943 ± 0.0019,0.0694 ± 0.0019,0.0859 ± 0.0011,0.0929 ± 0.015,0.168 ± 0.018,0.152 ± 0.021,0.136 ± 0.006,0.353 ± 0.043,0.109 ± 0.0099
Oc1cc(Cl)ccc1Oc1ccc(Cl)cc1Cl [Triclosan],0.0414 ± 0.0012,0.0413 ± 0.0016,0.04137 ± 0.00025,0.04127 ± 0.00015,0.0423 ± 0.0022,0.04107 ± 0.00021,0.0494 ± 0.0062,0.04643 ± 0.00015,0.0466 ± 0.0004,0.0475 ± 0.0016,0.052 ± 0.0048,0.054 ± 0.001
C[C@]12CCC(=O)C=C1C=C[C@@H]1[C@@H]2CC[C@@]2(C)[C@H]1CC[C@@]2(O)CCC(=O)O [Canrenoic acid potassium salt],0.227 ± 0.01,0.275 ± 0.025,0.237 ± 0.019,0.16 ± 0.0057,0.163 ± 0.0033,0.15 ± 0.0017,0.214 ± 0.052,0.341 ± 0.03,0.196 ± 0.012,0.211 ± 0.031,0.407 ± 0.0047,0.264 ± 0.011
C[C@]12CC[C@H](O)C[C@H]1CC[C@@H]1[C@@H]2C[C@@H](O)[C@]2(C)[C@@H](C3=CC(=O)OC3)CC[C@]12O [Digoxigenin],0.228 ± 0.005,0.299 ± 0.018,0.257 ± 0.0041,0.201 ± 0.016,0.17 ± 0.0032,0.14 ± 0.0016,0.262 ± 0.025,0.458 ± 0.024,0.1864 ± 0.00095,0.244 ± 0.0061,0.408 ± 0.02,0.331 ± 0.011
CN1[C@@H]2CC[C@H]1C[C@@H](OC1c3ccccc3CCc3ccccc31)C2 [Deptropine citrate],0.046 ± 0.0008,0.041 ± 0.0014,0.03993 ± 0.00025,0.043 ± 0.001,0.0411 ± 0.0015,0.04267 ± 0.00021,0.0939 ± 0.05,0.0858 ± 0.012,0.0744 ± 0.011,0.069 ± 0.01,0.392 ± 0.0043,0.0701 ± 0.03
CC(O)(CS(=O)(=O)c1ccc(F)cc1)C(=O)Nc1ccc(C#N)c(C(F)(F)F)c1 (configuration not stated) [Bicalutamide],0.154 ± 0.0054,0.2 ± 0.0073,0.306 ± 0.018,0.1769 ± 0.0014,0.108 ± 0.0031,0.15 ± 0.0023,0.216 ± 0.027,0.253 ± 0.017,0.196 ± 0.015,0.236 ± 0.021,0.397 ± 0.018,0.232 ± 0.054
CCC1=C[C@H]2CN3CCc4c([nH]c5ccccc45)[C@](C(=O)OC)(C2)[C@H]13 [Catharanthine],0.203 ± 0.0049,0.262 ± 0.012,0.259 ± 0.006,0.169 ± 0.013,0.101 ± 0.0015,0.144 ± 0.0052,0.2 ± 0.032,0.437 ± 0.016,0.167 ± 0.0065,0.1738 ± 0.0015,0.4199 ± 0.0038,0.3 ± 0.017
COc1cc2c(cc1OC)C(C)NCC2 (configuration not stated),0.236 ± 0.0037,0.2925 ± 0.0014,0.275 ± 0.0075,0.225 ± 0.035,0.188 ± 0.0027,0.15 ± 0.0045,0.337 ± 0.049,0.349 ± 0.082,0.212 ± 0.013,0.232 ± 0.0067,0.408 ± 0.011,0.323 ± 0.025
O[C@@H]1CCCC[C@H]1N1CCC(c2ccccc2)CC1 [L(-)-vesamicol hydrochloride],0.216 ± 0.0031,0.281 ± 0.014,0.251 ± 0.0068,0.176 ± 0.012,0.182 ± 0.0074,0.141 ± 0.0046,0.294 ± 0.048,0.381 ± 0.016,0.194 ± 0.018,0.201 ± 0.015,0.414 ± 0.012,0.358 ± 0.0053
